Assay results as given in publication PMC7819943, “Rice protein-binding microarrays: a tool to detect cis-acting elements near promoter regions in rice”.
In all, about 35,000 sequences were measured (“fluorescence intensity (a.u.)”: median about 10,000, highest 2% from about 52,000 on). Only a selection was taken, and the highest values are over-represented in it overall.

molecular target: T1, OsWOX13 (Oryza sativa, UniProt Q5QMM3 1-267); assay: protein-binding microarray (RPBM); PBS, 2% BSA, 51.3 ng/ul salmon testes DNA, 50 uM zinc acetate, 200 nM TF, 25 C, 1 h; high values mean tight binding; conditions: protein: recombinant; tags: N-terminal polyhistidine and DsRed monomer fusion (pET32a); label: CyDye5-dUTP incorporated in the synthesized complementary strand; 3' TTTTT single-stranded linker to array surface; dsDNA, one strand shown
T1 sequence: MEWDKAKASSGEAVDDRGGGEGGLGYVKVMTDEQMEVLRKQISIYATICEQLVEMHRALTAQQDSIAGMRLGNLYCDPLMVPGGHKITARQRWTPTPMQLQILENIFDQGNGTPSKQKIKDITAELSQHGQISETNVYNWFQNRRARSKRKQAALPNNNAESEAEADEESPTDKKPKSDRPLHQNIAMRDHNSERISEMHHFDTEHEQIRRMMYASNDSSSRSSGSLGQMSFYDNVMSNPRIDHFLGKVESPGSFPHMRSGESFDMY
Method in brief: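 Transcription factors were each fused at the N-terminus to a polyhistidine tag plus DsRed and expressed in E. coli BL21-CodonPlus before Ni–NTA purification. Binding to a double-stranded custom Agilent array was carried out with 200 nM protein at 25 °C for 1 h in PBS, 2% BSA, salmon testes DNA and 50 µM zinc acetate. The binding signal is per-feature fluorescence intensity, in arbitrary units, on an Axon 4000B scanner.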

Row | Sequence | binding signal
1 | ATATGATATTTGTCCATCTTAATTGCTTATAAGCTGTATACGGAGTCACCTAGTGCAG | 5090 fluorescence intensity (a.u.)
2 | CCTGACAGGTCATCTCCTGATTGAAACCAAAATGTTGGATCGGAGTCACCTAGTGCAG | 60700 fluorescence intensity (a.u.)
3 | CTCCTAATTTAGTCACTTATGGAGCTCTGATAGCTGGATGCGGAGTCACCTAGTGCAG | 14200 fluorescence intensity (a.u.)
4 | TTTAATTGATGGAGCGGTAATGGTAATAGTTCTTCACTCACGGAGTCACCTAGTGCAG | 57300 fluorescence intensity (a.u.)
5 | ACGAATCTATTGAGCCTAATTAATTCATAATTAGTCTATGCGGAGTCACCTAGTGCAG | 14600 fluorescence intensity (a.u.)
6 | GCTAATTATAGTTTAATTAGGCTTAATAAATTTACAGTTTCGGAGTCACCTAGTGCAG | 42300 fluorescence intensity (a.u.)
7 | ATCATAATTTGAAATTCAAATTCATACTGTTCAAACAAAGCGGAGTCACCTAGTGCAG | 17600 fluorescence intensity (a.u.)
8 | ATATATAATCATTGATCTTAATTATTGAGTGTCAGTAGTACGGAGTCACCTAGTGCAG | 24400 fluorescence intensity (a.u.)
9 | CTTCTAATTATTTGATATTAGGTCATTCTCTAATATTCACCGGAGTCACCTAGTGCAG | 21400 fluorescence intensity (a.u.)
10 | TTATACATCCAAATTTGATTGTTGCGTGCTTATTTTGTTGCGGAGTCACCTAGTGCAG | 13700 fluorescence intensity (a.u.)
11 | ACCCTAATTCTCCTAATCTCTTAGGAAATATGGAAGAAGCCGGAGTCACCTAGTGCAG | 3170 fluorescence intensity (a.u.)
12 | GGTAAATTGCAATACTCCGGATGTTCAGAGACAATAAGAGCGGAGTCACCTAGTGCAG | 13900 fluorescence intensity (a.u.)
13 | AGATGGGAATCATTATCAATCTATCATCCTAAATATAAACCGGAGTCACCTAGTGCAG | 4070 fluorescence intensity (a.u.)
14 | CTTTATAAATTGTGTCATCTACTCATGTGTGGTAGGTCAACGGAGTCACCTAGTGCAG | 5450 fluorescence intensity (a.u.)
15 | AGTCATCAAAATTACGCATGTAATTAGTATATATAATTATCGGAGTCACCTAGTGCAG | 9910 fluorescence intensity (a.u.)
16 | AGGATTAATTAGGCTTAATAAATTCGTCTCGCAGTTTACACGGAGTCACCTAGTGCAG | 22000 fluorescence intensity (a.u.)
17 | GTTAATGATTAATTAGAGCATTTGTTGTCTCAACTATTGTCGGAGTCACCTAGTGCAG | 58600 fluorescence intensity (a.u.)
18 | AATTAATTTCTAAATACAATCATTATTCACCTCGTAATATCGGAGTCACCTAGTGCAG | 7210 fluorescence intensity (a.u.)
19 | ATTCTCTCTTTTGCTCGCTTTGTTCCCTTTTCTTTCTTTTCGGAGTCACCTAGTGCAG | 3770 fluorescence intensity (a.u.)
20 | TTTGCCGCTGAGTAATTAAATTGTCTACTTACAAATCCTCCGGAGTCACCTAGTGCAG | 3590 fluorescence intensity (a.u.)
21 | GCTTAATTGATTAATTTGCTGGACGAGGAATCTTCTATGTCGGAGTCACCTAGTGCAG | 64600 fluorescence intensity (a.u.)
22 | GAAACATGTTGAGATTGATTTACATTTTGTGCGCGAGAAGCGGAGTCACCTAGTGCAG | 18000 fluorescence intensity (a.u.)
23 | ACTTGATTTCTCTGTTGGAAGATGGGTATATTTCGAGACCCGGAGTCACCTAGTGCAG | 17200 fluorescence intensity (a.u.)
24 | CGATGATTGTAATCTCATTGAACAGATGATCCTTCAGGATCGGAGTCACCTAGTGCAG | 52400 fluorescence intensity (a.u.)

Row | Sequence | binding signal
25 | CTTTATTGATAGGATAAAATTGTTACATCGTTTACCAGATCGGAGTCACCTAGTGCAG | 52600 fluorescence intensity (a.u.)
26 | CTAATGACGAGATTAATTAGGCTTAATAAATTCGTCTCGCCGGAGTCACCTAGTGCAG | 54800 fluorescence intensity (a.u.)
27 | CAGATAATTAGCTACCTGTTTAATAGATCATCTTGATCATCGGAGTCACCTAGTGCAG | 53400 fluorescence intensity (a.u.)
28 | ATGATTGAATGAATGAAACCCTAGTTTGTTTTGATTTGTACGGAGTCACCTAGTGCAG | 54400 fluorescence intensity (a.u.)
29 | TGTTAACTAATTAAATACCCATTATCAAACATTTAATTGACGGAGTCACCTAGTGCAG | 22900 fluorescence intensity (a.u.)
30 | TCGTCAGGTTAATCAAGGGAGGATTGAACGAGATTTCGTGCGGAGTCACCTAGTGCAG | 5920 fluorescence intensity (a.u.)
31 | GTAAATTGGCATTGGTTTGATTTATGTTTGCAATGCAGCGCGGAGTCACCTAGTGCAG | 58200 fluorescence intensity (a.u.)
32 | CAGTGTGATTGACTGTTGAGGCGGAGTCGGAGCTGCTTGTCGGAGTCACCTAGTGCAG | 50900 fluorescence intensity (a.u.)
33 | TTTAAATTGTAATCCTACTTGAACTCTTCTTTATTTTCTTCGGAGTCACCTAGTGCAG | 6760 fluorescence intensity (a.u.)
34 | ATCAAATCAATAATTGAATATATTTTCATAATAAATTTGTCGGAGTCACCTAGTGCAG | 29400 fluorescence intensity (a.u.)
35 | CTTGTTATTGAATAATGGATTAACTAACTAATAACTAACGCGGAGTCACCTAGTGCAG | 12800 fluorescence intensity (a.u.)
36 | CCTGACATCTCTCAATCGGACGGTGGATACCACCTCACCGCGGAGTCACCTAGTGCAG | 3620 fluorescence intensity (a.u.)
37 | GTATGATTGGTTATGTAAAGTTTGTTTCTTGTTCTAGAGGCGGAGTCACCTAGTGCAG | 58400 fluorescence intensity (a.u.)
38 | ACTGCTAATTAACCCTCTATAAATGCATGCCTCTCACCACCGGAGTCACCTAGTGCAG | 30400 fluorescence intensity (a.u.)
39 | TGATAATTTTAAATTAAATAAGTAAATTTCAGAAAACTATCGGAGTCACCTAGTGCAG | 29700 fluorescence intensity (a.u.)
40 | TTGTAATTAGTAGGGTGATTACTATTTGGTAATCATAAGTCGGAGTCACCTAGTGCAG | 33000 fluorescence intensity (a.u.)
41 | AGAGATCGATCGATTAATTAGCAACAAGCCAACGACAAGCCGGAGTCACCTAGTGCAG | 4950 fluorescence intensity (a.u.)
42 | GATCTGATTGAGACATATCTGAAAATAATTTGCACGCAGACGGAGTCACCTAGTGCAG | 30600 fluorescence intensity (a.u.)
43 | GATATGATATTGACACATGATATGTAATTATATATAGAGCCGGAGTCACCTAGTGCAG | 11400 fluorescence intensity (a.u.)
44 | TTAAATATAGTTAATTAAACTAGCTAGCTCCTCCGATCCTCGGAGTCACCTAGTGCAG | 12800 fluorescence intensity (a.u.)
45 | TGCGTGATTAGCTGATAATACACGTGAATTATGTATGACGCGGAGTCACCTAGTGCAG | 52800 fluorescence intensity (a.u.)
46 | ATACTTGACAGGTTTTATGCATATAAGAAAATCTGTTTAACGGAGTCACCTAGTGCAG | 7520 fluorescence intensity (a.u.)
47 | ATAATTAGACTTCTTGTTGCCTTCACCTATTTTAACACATCGGAGTCACCTAGTGCAG | 13000 fluorescence intensity (a.u.)
